Test results taken from PubChem BioAssay (NCI).
About 83,000 compounds went through this panel and 20% of them were active in at least one assay; those are over-represented in the sample as a whole.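 96-well plates, one dose, 48 hours. Percent growth reported; active if below 10.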 Calls of active or inactive are those of the source.

Test system: SW-620 colon
Experiment: NCI-60 one-dose screen, 48 h (100 = growth as untreated, 0 = no growth, -100 = all killed)
Conditions: 10 µM unless noted
Experimental: Growth inhibition of the SW-620 human tumor cell line is measured as a screen for anti-cancer activity. Cells are grown in 96 well plates and exposed to the test compound for 48 hours. Compounds are tested at a single concentration, which is 10^-5 M for most compounds. The reported endpoint is percent growth (GI% or GIPRCNT), where numbers from 0 - 100% represent growth inhibition, and numbers from -100% - 0 represent cell death. For example, a value of 40 represents 60% growth inhibition. A value of 0 means no net growth occurred over the course of the experiment. A value of -40 indicates 40% of cells at the beginning of the experiment died by the end of the experiment. A value of -100 means all cells are dead at the end of the experiment.
NCI-60 Human Tumor Cell Lines Screen was performed using the standard one-dose NCI protocol, which is described in more detail at https://dtp.cancer.gov/discovery_development/nci-60/default.htm.
Compounds with GIPRCNT values below 10 were considered active. Activity score was based on GIPRCNT using the following formula: […]
Score is 0 for GIPRCNT values of 100 or above, 50 for GIPRCNT values of 0, and 100 for GIPRCNT values of -100.

| Structure (SMILES) | growth |
| --- | --- |
| O=C(Nc1ccc(Cl)cc1)c1cc2c(cc1O)[nH]c1ccccc12 | 19.1% (inactive) |
| c1ccc(-n2nnnc2-c2cccc3ccccc23)cc1 | 20.8% (inactive) |
| CCN(CC)CCCNCCCNc1cc(OC)cc2cccnc12 | 38.7% (inactive) |
| CC/C=C\C=C/C(=O)N/C=C/CC1Cc2cccc(O)c2C(=O)O1 (stereo not given) | 26.9% (inactive) |
| O=C(/C=C/c1cccnc1)NCCCCC1CCCN(C(=O)c2ccccc2)C1 (stereo not given) | 25.5% (inactive) |
| COc1ccc(-n2nc3c(c2-c2ccc(OC)c(OC)c2)-c2oncc2CC3)cc1 | 99% (inactive) |
| O=C(CN1CCCCC1)Sc1nnc2sc3ccccc3n12 | 101% (inactive) |
| CCOC(=O)C(C(C)=O)c1nc2sc3cc(Cl)ccc3n2c(=N)c1C#N (stereo not given) | 98.4% (inactive) |
| O=C1Cc2cc(CCN3CCN(CCOCCO)CC3)c(Cl)cc2N1Cc1ccc(-c2ccccc2-c2nn[nH]n2)cc1 | 95.9% (inactive) |
| COc1cc(/C=C/c2nnc(-c3cc(-c4ccccc4)n[nH]3)o2)cc(OC)c1OC | 115% (inactive) |
| COc1ccc(C2CC(c3cccc(Nc4ccnc5cc(Cl)ccc45)c3)=NN2C=O)cc1 (stereo not given) | 18.7% (inactive) |
| CCCCCCCCSc1ncnc2c1ncn2CO | 93.8% (inactive) |
| NNC(=O)C1CC2c3ccccc3C1c1ccccc12 (stereo not given) | 108% (inactive) |
| O=c1c(O)cccn1CCCNCCCN(CCCn1cccc(O)c1=O)CCCn1cccc(O)c1=O | 99.1% (inactive) |
| OC(Cc1cccnc1)c1ccccc1 (stereo not given) | 100% (inactive) |
| O=[N+]([O-])c1ccc(Oc2cccc(C(F)(F)F)c2)c([N+](=O)[O-])c1 | 13.5% (inactive) |
| CCC(c1ccccc1)c1noc(CCN(CC)CC)n1 (stereo not given) | 120% (inactive) |
| COc1ccc(-c2c(-c3cc(OC)c(OC)c(OC)c3)noc2N)cc1 | 21.7% (inactive) |
| COc1ccc(-c2nn(-c3ccccc3)cc2/C=C2\SC(=S)N(CCc3ccc(O)cc3)C2=O)cc1 | 87.6% (inactive) |
| COc1ccc(-c2nnc(COc3ccc(NC(=O)Nc4cc(C(F)(F)F)cc(C(F)(F)F)c4)cc3F)o2)cc1 | 13.6% (inactive) |

| Structure (SMILES) | growth |
| --- | --- |
| Cc1c(C(N)=O)sc2c1c(=O)n(Cc1ccccc1)c1nnc(S(=O)(=O)CC(=O)Nc3ccc(Cl)cc3)n21 | 39.6% (inactive) |
| O[C@@H]1Cc2ccc3ccccc3c2N[C@H](c2ccoc2)C1 | 112% (inactive) |
| CCCn1cnc2c1c(=O)n(CCCCC(C)=O)c(=O)n2C | 97.7% (inactive) |
| Cc1ccc(C=C2C(Cl)=C(Cl)C(Cl)=C2Cl)cc1 | -77.9% (active) |
| C/C(=N/N=C(N)N)c1ccc(Cl)cc1 | 112% (inactive) |
| Cc1cc(C)n2nc(SCC(=O)Nc3sc4c(c3C(N)=O)CCC4)nc2n1 | 100% (inactive) |
| CCOC(=O)c1cc(-c2cccnc2)nc2c(Cl)cc(Cl)cc12 | 103% (inactive) |
| COc1ccc2c(c1)C(=O)/C(=C/c1cccc(OCC(=O)c3ccccc3)c1)CC2 | 66% (inactive) |
| COc1cc(C(=O)/C=C/c2cccnc2Nc2ccccc2)cc(OC)c1OC | -84% (active) |
| NC(=O)N/N=C/c1ccc(Br)o1 | 114% (inactive) |
| COc1ccc(Nc2nccc(N3CCN(c4c5ccc(Cl)cc5nc5ccc(OC)cc45)CC3)n2)cc1 | 60.1% (inactive) |
| Cc1nn(-c2ccc(Br)cc2)c2nc3c(nc12)C(=O)C(=O)c1ccccc1-3 | 93.5% (inactive) |
| O=C(Nc1ccc(Nc2ccncc2)cc1)c1ccc(Nc2ccnc3ccc([N+](=O)[O-])cc23)cc1[N+](=O)[O-] | 96.8% (inactive) |
| CSc1ncc2ncn(C3OC(CO)C(O)C3O)c2n1 (stereo not given) | 96.5% (inactive) |
| O=C(Nc1ccncc1)C(=O)c1cn(S(=O)(=O)c2cccc(F)c2)c2ccccc12 | 21.7% (inactive) |
| O=Cc1c[nH]c2ccc(NC(=O)OCc3ccccc3)cc12 | 121% (inactive) |
| Nc1nc(N)c([N+](=O)[O-])c(=O)[nH]1 | 97.4% (inactive) |
| OC(CCC(O)(c1ccccc1)c1ccccc1)(c1ccccc1)c1ccccc1 | 69.6% (inactive) |
| O=C(COC(=O)[C@H](C[Se][Se]C[C@H](NC(=O)c1ccc(Br)cc1F)C(=O)OCC(=O)c1ccc(F)cc1)NC(=O)c1ccc(Br)cc1F)c1ccc(F)cc1 | -95% (active) |
| Cc1nc(N)[nH]c(=O)c1C | 125% (inactive) |
